Inconclusive results are not listed. Unmarked numbers belong to inactive results. Activity calls are given as the source filed them. The call rests on the fitted dose curve; in most records, active means well fitted curve in the direction sought with a large enough effect in the repeat runs; inconclusive means weak or mixed curves; inactive means no such curve, though single readings can be large; an effect the other way counts as inactive or inconclusive.
Assay: qHTS assay to identify small molecule antagonists of the retinoid acid receptor (RAR) signaling pathway - cell viability counter screen (AID 1159551); further: nearly all actives have a fitted effect of over 35% in size
Details: C3RL4 cells viability, ATP luminescence (CellTiter-Glo), 6 h; series mostly up to 92.4 µM; activity change, negative = cytotoxicity: at the top concentration
Outline: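 ATP-based viability, C3RL4 cells, 6 h at 37 C with 1 uM final retinol co-added after compound; luminescence read 30 min post CellTiter-Glo, RT.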
On the % scale 0 is the no-effect control and ±100 the full control effect.

Compound | activity change, negative = cytotoxicity
CCCCCCCCCCCCCCCC(=O)OC[C@H](O)[C@H]1OC(=O)C(O)=C1O | 1.16%
O=C(Oc1cccc2cccnc12)c1ccccc1 | -0.712% [at 42.5 µM]
Cc1ccc(O)c2ncccc12 | -0.0878% [at 42.5 µM]
CC[C@@]1(O)C(=O)OCc2c1cc1n(c2=O)Cc2cc3c(CN(C)C)c(O)ccc3nc2-1 | 5.42% [at 42.5 µM]
Clc1ccc2nsnc2c1NC1=NCCN1 | -1.53% [at 42.5 µM]
O=Cc1cc(O)ccc1Br | 0.46%
Nc1cc(C(F)(F)F)ccc1S | -9.58% [at 42.5 µM]
C/C(=C(/OCCOc1ccc(Cl)cc1)c1ccc(Cl)cc1Cl)n1ccnc1 | 1.44% [at 42.5 µM]

Assay: qHTS assay to identify small molecule antagonists of the retinoic acid receptor (RAR) signaling pathway (AID 1159552; further: nearly all actives have a fitted effect of over 50% in size; further: potency means the concentration at half of the fitted maximal effect)
Details: C3RL4 RARE luciferase reporter, retinol-stimulated, 6 h; series mostly up to 92.4 µM; activity, negative = inhibition: at the top concentration
Outline: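 Using a RARE-driven luciferase construct in C3RL4 cells, retinol at 1 uM final provided the agonist stimulus while compounds were co-applied. After 6 hours at 37 C, luminescence was recorded to flag inhibitors of retinol signaling.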

Compound | activity, negative = inhibition | Potency
Cc1cc(C2CCCCC2)n(O)c(=O)c1 | -106% [at 42.5 µM] | 
CCc1cc(Cc2cc(CC)c(N)c(CC)c2)cc(CC)c1N | -20.6% | 
CNc1ccc(O)cc1 |  | 27.3 µM (active)
N#CSc1ccc(N)c([N+](=O)[O-])c1 |  | 17.3 µM (active)
O=C(OC[C@H]1O[C@@H](OC(=O)c2cc(O)c(O)c(OC(=O)c3cc(O)c(O)c(O)c3)c2)[C@H](OC(=O)c2cc(O)c(O)c(OC(=O)c3cc(O)c(O)c(O)c3)c2)[C@@H](OC(=O)c2cc(O)c(O)c(OC(=O)c3cc(O)c(O)c(O)c3)c2)[C@@H]1OC(=O)c1cc(O)c(O)c(OC(=O)c2cc(O)c(O)c(O)c2)c1)c1cc(O)c(O)c(OC(=O)c2cc(O)c(O)c(O)c2)c1 | 22.4% [at 19 µM] | 
Cc1c(C)c2c(c(C)c1OC(=O)CCC(=O)O)CC[C@@](C)(CCC[C@H](C)CCC[C@H](C)CCCC(C)C)O2 | -0.514% | 
CCCC(=O)OC[C@@H](OC(=O)CCC)[C@@H](OC(=O)CCC)[C@H](Cn1c2nc(=O)[nH]c(=O)c-2nc2cc(C)c(C)cc21)OC(=O)CCC | -16.2% [at 42.5 µM] | 
